# From PubChem BioAssay
# Shown are actives, neighbours in structure and some others; about 28% of the full set was active somewhere.
# CYP2C9 inh = inhibitors of human CYP2C9; inhibition, % at 5 µM; AID 777; P11712; 20% of 96,000 active; CYP2C9 Supersomes, luciferin-H conversion, luminescence;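 active = blocking of liver enzyme CYP2C9 beyond about 50% at 5 µM, limit read from the data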
# PTK2B oligo ant = antagonists of human Pyk2 oligomerization. Q14289. Q293 cells, Pyk2 FERM NanoBiT luminescence; hits give low values. z-score (the deposit names both 25 µM and 10 µM). 0.83% of 99,000 active. AID 1347419;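 active = Z-score of -3 or lower, scaled per plate to the spread of control and sample wells; inactive = z-score above -3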;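 note: negative z-score means lost luminescence so less FERM oligomerization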
# Target sequence (Q14289 whole entry, looked up): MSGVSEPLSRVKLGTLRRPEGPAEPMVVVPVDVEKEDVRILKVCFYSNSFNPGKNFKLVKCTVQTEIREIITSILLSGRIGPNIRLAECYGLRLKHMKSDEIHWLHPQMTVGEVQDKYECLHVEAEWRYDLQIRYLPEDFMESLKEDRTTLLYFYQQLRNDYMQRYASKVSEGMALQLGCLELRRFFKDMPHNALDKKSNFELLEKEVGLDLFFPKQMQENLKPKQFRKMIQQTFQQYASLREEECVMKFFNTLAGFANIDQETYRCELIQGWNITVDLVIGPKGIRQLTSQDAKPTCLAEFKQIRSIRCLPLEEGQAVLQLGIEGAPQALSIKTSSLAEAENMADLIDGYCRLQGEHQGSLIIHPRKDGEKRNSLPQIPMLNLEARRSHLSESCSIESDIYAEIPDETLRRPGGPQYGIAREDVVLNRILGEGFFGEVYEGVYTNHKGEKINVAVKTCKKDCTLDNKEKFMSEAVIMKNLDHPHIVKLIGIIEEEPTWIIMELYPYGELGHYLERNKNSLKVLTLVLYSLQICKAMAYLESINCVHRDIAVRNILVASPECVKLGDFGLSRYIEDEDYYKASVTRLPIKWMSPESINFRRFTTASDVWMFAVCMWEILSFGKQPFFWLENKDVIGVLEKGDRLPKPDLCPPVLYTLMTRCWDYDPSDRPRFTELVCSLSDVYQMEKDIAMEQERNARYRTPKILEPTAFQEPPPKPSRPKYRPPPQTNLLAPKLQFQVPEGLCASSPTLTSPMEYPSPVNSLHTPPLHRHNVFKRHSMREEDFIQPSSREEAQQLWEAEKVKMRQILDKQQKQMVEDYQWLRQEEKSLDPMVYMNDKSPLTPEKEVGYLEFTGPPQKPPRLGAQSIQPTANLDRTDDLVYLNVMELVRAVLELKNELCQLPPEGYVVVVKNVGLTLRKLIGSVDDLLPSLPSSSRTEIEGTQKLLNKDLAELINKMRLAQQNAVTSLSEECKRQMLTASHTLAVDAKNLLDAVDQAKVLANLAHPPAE
# CYP2C19 act = activators of human cytochrome P450 2C19 | P33261 | recombinant CYP2C19, luciferin-H EGE luminescence; hits give high values; 0 = fully inhibited enzyme, 1 = untreated enzyme | activation factor at 5 µM | 96,000 tested, under 10 active | AID 1025;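 active = activation factor of at least 2 at 5 µM in the primary screen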;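 note: 0 = wells with 2.5 mM tranylcypromine and 1 = vehicle-only wells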
# CYP2C9 act = CYP2C9 (human) activation; P11712; recombinant CYP2C9, luciferin-H conversion, luminescence; hits give high values; factor 1 = untreated enzyme, 0 = blocked; activation factor at 5 µM; 1.4% of 96,000 active; AID 1024;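 active = activation factor of 2 or more for CYP2C9 at a 5 µM dose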;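 note: 0 = sulfaphenazole-blocked wells and 1 = vehicle-only wells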
# CYP2C19 inh = human CYP2C19 inhibition | P33261 | CYP2C19 Supersomes, luciferin-H EGE luminescence, 30 min | inhibition, % at 5 µM | 21% of 96,000 active | AID 778;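 active = CYP2C19 inhibition above a set limit at 5 µM in the primary screen, cut at about 50% in these data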;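 note: plate controls were negative control wells for no effect and 2.5 mM tranylcypromine positive control for full effect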
# * marks the source's active call; other numbers are inactive results; . = not tested or not shown.
SMILES,CYP2C9 inh,PTK2B oligo ant,CYP2C19 act,CYP2C9 act,CYP2C19 inh
Nc1cc(OC(=O)c2cccs2)nn1S(=O)(=O)c1ccc(F)cc1,93*,1.9,0.6,0.1,40
O=C(NCc1cccnc1)c1cccc(C(F)(F)F)c1,22,-0.52,0.1,0.8,89*
Cc1c(N(C(=O)Nc2ccccc2)C2=NCC(C)S2)c(=O)n(-c2ccccc2)n1C (stereo not drawn),74*,0.11,0.7,0.3,32
O=C(NCc1ccc2c(c1)OCO2)c1cccs1,67*,0.28,0.1,0.3,93*
Cc1ccc2nc(-c3ccc(NC(=O)CN(c4ccccc4C)S(C)(=O)=O)cc3)sc2c1,20,0.15,0.1,0.8,92*
COc1ccc(C(=O)NC(=S)Nc2nc(C)c(C(=O)N(C)C)s2)cc1,63*,0.94,1,0.4,-2
CC(NC(=O)CSc1ncccn1)c1ccccc1 (stereo not drawn),7,0.26,0.2,0.9,78*
COc1cc(C(=O)Nc2ccc3c(c2)OCCO3)ccc1-n1cnnn1,-9,0.84,0.6,1.1,45
O=C(NCC(=O)N(Cc1ccco1)C(C(=O)NC1CCCC1)c1cccnc1)c1cccs1 (stereo not drawn),86*,0.11,0.8,0.1,17
COC(=O)CC(NS(=O)(=O)c1cccs1)c1cccc2ccccc12 (stereo not drawn),-2,-1.3,0,1,100*
O=C(CSc1ncnc2c1oc1ccccc12)OCc1ccccc1,12,1.4,0.9,0.9,6
Cc1ccc(-c2nc3cc(NS(=O)(=O)c4ccc(C)cc4)ccc3o2)cc1,100*,-2,0,0,99*
COc1ccccc1C(=O)Nc1ccc(N2CCCCC2)cc1,-282,0.37,0.8,3.8*,17
Cc1cnnn1-c1ccc(C(=O)CCl)cc1,-14,0.09,1.3,1.1,-26
CCCOC(=O)c1ccc(NC(=O)c2cnccn2)cc1,22,0.73,0.9,0.8,10
CCOC(=O)C1=C(C)OC(N)=C(C#N)C1c1c(C)nn(-c2ccccc2)c1Cl (stereo not drawn),74*,-0.83,0.2,0.3,83*
CCOC(=O)N1CCN(C(=O)C(C)n2nc(C)n3c(cc4sccc43)c2=O)CC1 (stereo not drawn),-2,0.06,1,1,0
O=C(O)c1n[nH]c2c1CCCC2,-108,0.89,1,2.1*,5
O=C(COC(=O)C1CCC1)Nc1ccc(Oc2ccccc2)cc1,-38,0.94,0.4,1.4,55*
CC12CCC(C(=O)N(c3ccccn3)c3ccccn3)(OC1=O)C2(C)C (stereo not drawn),-8,-0.36,1,1.1,2
COCCCn1c(SCc2nnc(-c3ccc(OC)c(OC)c3)o2)nc2ccccc2c1=O,.,-0.76,.,.,.
CC(C)(C)c1ccc(OCCn2ccccc2=O)cc1,40,-0.2,0.3,0.6,70*
CN(C)C(CNS(=O)(=O)c1ccc(Cl)cc1)c1cccnc1 (stereo not drawn),16,.,0.5,0.8,52*
O=S(=O)(NCc1cccnc1)c1cccc2cccnc12,-63,1.2,1.1,1.6,-6
O=C(OCC(=O)N1CCc2ccccc21)c1cccnc1,33,0.2,0.2,0.7,77*
SMILES,CYP2C9 inh,PTK2B oligo ant,CYP2C19 act,CYP2C9 act,CYP2C19 inh
O=C(c1ccc(F)cc1)C1CCN(C(=S)Nc2ccccc2)CC1,42,-0.02,0.5,0.6,50
O=C(COC(=O)C1=Cc2ccccc2OC1)NC1CCCC1,20,0.06,0.7,0.8,28
Cc1ccc2[nH]c3c(=O)n(CCC4=CCCCC4)cnc3c2c1,23,.,0.6,0.8,40
O=C(/C=C/c1ccccc1)CC(O)(c1ccccc1)C(F)(F)F (stereo not drawn),45,-2.6,0.4,0.5,65*
Cc1cccc(C)c1NC(=O)C1=C(O)c2ccccc2N(C)S1(=O)=O,8,0.01,1.1,0.9,-11
O=[N+]([O-])c1ccccc1/C=C/C=N/n1c(-c2ccc(Cl)cc2)n[nH]c1=S,58*,-0.35,0.9,0.4,8
CCOC(=O)c1cnc(SCC(=O)Nc2nnc(CC)s2)nc1N,35,0.25,0.9,0.6,13
CCOC(=O)C1CCN(C(=O)/C=C/c2ccccc2OC)CC1,-163,-0.3,0.5,2.6*,51*
CCn1c(N)c(C(=O)NC)sc1=S,50*,-0.75,0.5,0.5,52*
COC(=O)c1ccc(NC(=O)CSc2ccccn2)cc1,54*,-0.15,0.2,0.5,82*
CCOc1ccc(-n2c(SCC(=O)NCc3ccco3)nnc2-c2c[nH]c3ccccc23)cc1,60*,.,0.9,0.4,7
OCCCc1nc2n(n1)C(c1ccccc1)C=C(c1ccc(F)cc1)N2 (stereo not drawn),.,0.73,.,.,.
CCOC(=O)c1c(N)sn(-c2ccccc2C)c1=S,62*,0.09,0.7,0.4,28
Cc1sc(NC(=O)Cn2nc(C(F)(F)F)cc2C)c(C(=O)OC(C)C)c1C,62*,1.3,0.8,0.4,18
CS(=O)(=O)N(Cc1ccccc1)c1ccc(C(=O)Nc2ccc3c(c2)OCO3)cc1,6,-1.7,1,0.9,-1
CCC(=O)N1CCc2cc(S(=O)(=O)CCC(=O)NCCc3ccccc3)ccc21,50*,0.46,0.7,0.5,35
Cc1cc(C)cc(-c2nnc(SCC(=O)N3CCN(C(=O)c4ccco4)CC3)o2)c1,-103,0.26,0.5,2*,50
CCN(C(=O)c1cc(Cl)ccc1OC)c1ccccc1,45,-0.34,0.3,0.6,72*
Cc1cccc(N2CCN(C(=O)c3ccc(NC(=O)C4CCCO4)cc3)CC2C)c1 (stereo not drawn),45,0.21,1.1,0.5,-5
O=C(CN1C(=O)NC(Cc2ccccc2)C1=O)Nc1ccccc1 (stereo not drawn),-4,-0.49,0.9,1,10
CCc1cc(C(=O)Cc2nc3ccccc3[nH]2)c(O)cc1O,54*,-0.9,0.1,0.5,87*
Cc1noc2nc(-c3cccs3)cc(-c3nnc4n3CCCCC4)c12,14,.,1,0.9,2
CC(=O)NC1=NN(C(C)=O)C(c2sccc2C)S1 (stereo not drawn),21,-0.2,0.7,0.8,34
Cc1cc(C)cc(NC(=O)CN(Cc2ccccc2)S(C)(=O)=O)c1,.,-0.18,.,.,.
O=C(NCc1ccc(N2CCCC2=O)cc1)Nc1ccccc1,34,1.1,0.8,0.7,21
CCCCOCCCNC(=O)COc1ccccc1,6,0.02,0.7,0.9,30
N#Cc1cc2c(nc1SCC(=O)Nc1sc3c(c1C#N)CCC3)CCCCCC2,46,-0.93,1.3,0.5,-26
COc1nc(N(c2ccccc2)c2ccccc2)nc(-n2ccnc2)n1,64*,-2.2,0.1,0.4,86*
COc1ccccc1NC(=O)CSc1nnc(COc2ccc(Cl)cc2)n1Cc1ccco1,23,-0.15,0.8,0.8,21
